“And” between values parts separate entries of the source, which are not always exact repeats. Identical values can stand only once. In all, about 260,000 compounds went through this assay and about 1,500 (0.58%) were called active. Not shown: some 5% with an inconclusive outcome.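 How the source made its calls: active means inhibition above a set limit at one or more doses, reproduced on every date tested; inconclusive means results disagree between test dates, or hit never tested in dose response; inactive means the rest.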 The list is a sample of the results. Entries with a potency or affinity are not part of this list.
biological target: Virion infectivity factor (Human immunodeficiency virus type 1 group M subtype B (isolate BH10)) + Virion infectivity factor (Human immunodeficiency virus type 1 group M subtype B (isolate BRU/LAI)) + Virion infectivity factor (Human immunodeficiency virus type 1 group M subtype B (isolate PCV12)) + Virion infectivity factor (Human immunodeficiency virus type 1 group M subtype B (isolate HXB2)) + DNA dC->dU-editing enzyme APOBEC-3G (Homo sapiens) (UniProt P69720+P69721+P69722+P69723+Q9HC16); assay: inhibitors of Vif binding to APOBEC3G peptide, primary screen, biochemical, TR-FRET, GST-Vif 1-94, biotin-A3G peptide, dose response retest (AID 1117319); conditions: hits give high values;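 further: Vif residues 1-94 fused to GST binding biotinylated APOBEC3G peptide 110-148; 0% = full assay without inhibitor and 100% = GST in place of GST-Vif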

inhibition, inactive:
O=C(NCCN1C(=O)S/C(=C\c2ccc(Cl)c(Cl)c2)C1=O)c1cnccn1 20.5%
O=C(c1cc([N+](=O)[O-])ccc1N1CCOCC1)N1CCN(c2ccc([N+](=O)[O-])cc2)CC1 11.3%
O=C(NCc1ccccc1)c1csc2c1CCCCC2 -0.06%
COc1ccccc1CNC(=O)c1csc2c1CCCC2 10.6%
[O-]/C(=C(\C(=S)Nc1ccc(SC(F)F)cc1)[n+]1ccccc1)c1ccc(Cl)cc1Cl -10.3%
COc1cccc(OC)c1C(=O)Nc1nc(-c2ccccc2)cs1 -5.24%
CC(NC(=O)COc1ccccc1Cl)c1ccccc1 (centres undefined) -5.9%
CCn1c(SCC(=O)NNC(=O)c2ccc(OC)cc2)nnc1-c1ccco1 -0.44%
CC(=O)Nc1ccc(/C(N=Nc2ccccc2)=N/N=C(N)N)cc1 16.3%
Oc1ccc(/C=N\Nc2nncc(-c3ccccc3)n2)cc1 -5.32%
O=C1c2cc(Br)ccc2OC2C=CC=CC12 (centres undefined) -11.4%
COc1cc(CNCCc2c[nH]c3ccccc23)ccc1OCc1ccc(F)cc1 12.4%
COc1cccc(CNCCc2c[nH]c3ccccc23)c1OCc1ccc(F)cc1 1.44%
COc1ccc(C(=Cc2cc(OC)c(OC)cc2[N+](=O)[O-])C(=O)O)cc1 2.43%
CCOC(=O)c1cc2c(C)n(-c3ccc(OCC)cc3)c(C)c2ccc1=O 27.2%
O=C(O)C1Nc2c(C(F)(F)F)ccc(Cl)c2C2C=CCC12 (centres undefined) 24.9%
O=[N+]([O-])c1c(O)c(Cl)cc(Cl)c1Cl (tested in a mixture with another compound) -1.68%
O=C(O)C1Nc2c(Cl)cc(Cl)cc2C2C=CCC12 (centres undefined) 63.7%
Cc1noc(C)c1COC(=O)c1cnc(Cl)c(Cl)c1 3.39%
O=C(O)C12CC3CC(C1)CC(n1cnc(Cl)n1)(C3)C2 23.7%
Cc1nnc(Oc2ccccc2F)c2ccccc12 0.32%
Cc1cc(C)c2c(c1)C1C=CCC1C(c1ccc(S(=O)(=O)N3CCOCC3)cc1)N2 (centres undefined) 27.8% and -8.85%
Cc1cc(C)c(NC(=O)c2ccc(S(=O)(=O)N3CCOCC3)cc2)c(C)c1 -5.2%
Cc1ccc(CN2CC(C(=O)Nc3cccc(S(=O)(=O)N4CCCCC4)c3)CC2=O)cc1 (centres undefined) 14.4%
COc1ccc(-c2cc(C(=O)N/N=C/c3ccc4c(c3)OCO4)c3ccccc3n2)c(OC)c1 -3.1%
COc1ccc(/C=N/NC(=O)c2cc(-c3ccccc3OC)nc3ccccc23)cc1COC(C)=O -2.13%
CC(C)(C)c1cc(C(=O)Nc2ccccc2)ccn1 11.4%
Cc1ccccc1C(=O)O/N=C(\c1ccccc1)c1ccccn1 5.71%
O=C(O)c1ccc2c(c1)-c1cc(C(=O)O)ccc1S2(=O)=O -4.26%
Cc1nonc1-c1csc(N)n1 -6.95%
Cc1ccn2cc(C34CC5CC(CC(C5)C3)C4)nc2c1 17%
COc1cc(NC(=O)CSc2ccc(-c3ccco3)nn2)cc(OC)c1 0.78%
CCN(CC)c1cc(NCCO)c([N+](=O)[O-])c2nonc12 0.97%
CCC(=O)OCCNc1cc(Sc2nc3ccccc3s2)c2nonc2c1[N+](=O)[O-] 5.25%
CCC(=O)OCCNc1cc(Sc2nccn2C)c2nonc2c1[N+](=O)[O-] -4.53%
CN(CCO)c1cc(Sc2nc3ccccc3s2)c2nonc2c1[N+](=O)[O-] 1.28%
Cc1ccc(Sc2cc(NCCCO)c([N+](=O)[O-])c3nonc23)cc1 9.02%
CCC(=O)OCCNc1cc(SCCC(=O)OC)c2nonc2c1[N+](=O)[O-] 20%
CC(C)CCSc1cc(NCCO)c([N+](=O)[O-])c2nonc12 -1.66%
CC(=O)OCCCNc1cc(Sc2ccc(C)cc2)c2nonc2c1[N+](=O)[O-] 15.4%
CCCN1CCc2c(sc(NC(=O)CCS(=O)(=O)c3ccccc3)c2C(N)=O)C1 0.13%
CCOC(NC(=O)c1ccccc1)C(NC(=O)c1ccccc1)OCC (centres undefined) -1.18%
COc1ccccc1CC(O)CC1c2c(cc3c(c2OC)OCO3)CCN1C (centres undefined) -0.54%
CC(=O)c1cc(C)ccc1OC(=O)c1cccc2nc(C)oc12 3.65%
COC(=O)c1ccccc1N=Nc1c(C)n[nH]c1C -7.02%
COC(=O)CN1C(=O)C2(OCCCO2)c2cc(Br)ccc21 -2.05% and -8.37%
CN1CCN(C(=O)c2cc3c(C(F)(F)F)nn(C)c3s2)CC1 6.37%
O=C(COc1ccc(Cl)cc1Cl)N(Cc1ccco1)C1CCS(=O)(=O)C1 (centres undefined) -2.82%
O=C(Cc1c(F)cccc1Cl)N1CCN(S(=O)(=O)c2cccc(F)c2)CC1 -1.72%
O=C(O)C1CC=CCC1C(=O)N1CCc2ccccc21 (centres undefined) 23.4%
O=C(C1CCCCC1)N1CCc2ccccc21 3.73%
CCN(CC)S(=O)(=O)c1ccc(OCC(=O)NC(=O)Cc2ccccc2)c([N+](=O)[O-])c1 1.51%
O=C(c1ccccc1)c1ccc(OCCO)cc1 -4%
C=C(c1ccc(OC)cc1)c1ccc(OC)cc1 13.2%
CC1(C)CC(=O)C(C=NCCCN2CCOCC2)=C(O)C1 -5.25%
CCc1cc2ccc(OC)cc2nc1SCC(=O)NNC(=O)c1ccco1 -10%
Cc1ccc(NC(=S)N(CCCN2CCOCC2)Cc2ccco2)cc1C -0.03%
CN(C)c1ccc(/C=C2\C(=N)N3C(=NC2=O)Sc2cc(S(C)(=O)=O)ccc23)cc1 -44.5%
COc1ccc(/C=C2/C(=N)N3C(=NC2=O)Sc2cc(S(C)(=O)=O)ccc23)cc1OC -1.27%
